# Assay results reported in PubChem BioAssay (NCI).
# Where “and” joins values, the source holds several entries; their conditions need not be identical. Equal entries are not always repeated. Compounds without any hit were thinned out: in the full panel of roughly 83,000, 20% have a hit.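 Treatment: one concentration, 48 hours, 96-well format. Scoring: percent growth, with anything below 10 considered active.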 A number with no mark means an inactive call. Calls of active or inactive are those of the source.
# System: HL-60(TB) leukemia
# Test: NCI-60 one-dose screen, 48 h (100 = growth as untreated, 0 = no growth, -100 = all killed)
smiles,measurement,setting,value
O=C(O)c1c(Cl)c(Cl)c(Cl)c(Cl)c1-c1c2cc(I)c(=O)c(I)c-2oc2c(I)c(O)c(I)cc12,growth,10 µM,103% and 104% and 109%
same,growth,100 µM,-52.2% (active)
CN1CCN(C2=Nc3ccccc3Oc3ccc(Cl)cc32)CC1,growth,10 µM unless noted,91.8%
CNC(=O)c1cc(Oc2ccc(CC(=O)Nc3cc(C(C)(C)C)nn3C)cc2)ccn1,growth,1 µM,85.3%
same,growth,10 µM,77%
same,growth,30 µM,68.2%
CCc1ccccc1-n1c(N)c(C#N)c(-c2ccc(OC)c(OC)c2)c(C#N)c1=O,growth,10 µM,113%
same,growth,100 µM,122%
COc1ccc(C(=O)/C=C/c2ccc(OCc3ccc(Cl)cc3)cc2)cc1OC,growth,10 µM,81.2%
same,growth,100 µM,18.7%
Cc1[nH]c(-c2nc3ccccc3[nH]2)c(C)c1C(=O)NC(C)C1CCCCC1 (stereo unspecified),growth,10 µM,98.3%
same,growth,100 µM,-83.4% (active)
CC(=O)/C=C/c1ccc(N(CCO)Cc2ccc(C(C)(C)C)cc2)cc1,growth,10 µM,69.6%
same,growth,100 µM,-55.3% (active)
COc1ccc(C(=O)/C=C/c2ccc(OCc3cccc(C(F)(F)F)c3)c(OC)c2)cc1OC,growth,10 µM,36.4%
same,growth,100 µM,-17.8% (active)
Cc1ccc(NC(=O)N[C@@H](Cc2cc(F)cc(F)c2)C(=O)N[C@@H]2C(=O)N3CCC[C@H]3C(=O)N3CCOC[C@H]3C(=O)N[C@@H](C)C(=O)N3C[C@H](C)C[C@H]3C(=O)O[C@H]2C)cc1,growth,10 µM unless noted,14.5%
O=c1sc2ncnc3ncn1c32,growth,10 µM unless noted,85.1%
S=c1nc[nH]c2nc[nH]c12,growth,10 µM,13.8%
same,growth,50 µM,12.6%
COc1cc(NS(C)(=O)=O)ccc1Nc1c2ccccc2nc2ccccc12,growth,2.5 µM,-0.933% (active)
same,growth,10 µM,-43.9% (active) and -9.61% (active) and -4.58% (active)
CC#C[C@]1(O)CC[C@H]2[C@@H]3CCC4=CC(=O)CCC4=C3[C@@H](c3ccc4c(c3)OCO4)C[C@@]21C,growth,10 µM,67.5%
same,growth,100 µM,-22.9% (active)
COc1cccc2c1C(=O)c1c(O)c3c(c(O)c1C2=O)C[C@@](O)(C(=O)CO)C[C@@H]3OC1CC(N)C(O)C(C)O1 (stereo partly specified),growth,0.0025 µM,100%
same,growth,2.5 µM,81.9%
same,growth,10 µM,-21.8% (active)
S=P(N1CC1)(N1CC1)N1CC1,growth,10 µM,99.5% and 32.7%
same,growth,100 µM,9.95% (active)
CC/C(=C(\c1ccccc1)c1ccc(OCCN(C)C)cc1)c1ccccc1,growth,10 µM,39.6%
same,growth,12.5 µM,-57.1% (active)
O=C(OCc1ccc2c(Cl)cc(Cl)c(O)c2n1)N1CCN(C(=O)c2cc3cc(F)ccc3[nH]2)CC1,growth,10 µM unless noted,-49.4% (active)
CC(=O)O[C@H]1C(=O)[C@@]2(C)[C@H]([C@H](OC(=O)c3ccccc3)[C@]3(O)C[C@H](OC(=O)[C@H](O)[C@@H](NC(=O)c4ccccc4)c4ccccc4)C(C)=C1C3(C)C)[C@]1(OC(C)=O)CO[C@@H]1C[C@@H]2O,growth,0.01 µM,-8.36% (active)
same,growth,2.5 µM,-43.6% (active)
same,growth,5 µM,-42.4% (active)
same,growth,10 µM,-12.3% (active) and -35.8% (active)
O=C(CN1C(=O)CCC1=O)Nc1ncc(Cc2ccc(F)cc2)s1,growth,10 µM unless noted,98.2%
CCCCN(CCCC)CCCOC(=O)c1ccc(N)cc1,growth,10 µM unless noted,76.4%
COc1cc(N=C2C(=O)N(Cc3ccccc3)c3ccccc32)cc(OC)c1OC,growth,10 µM unless noted,69.9%
COc1cccc(OC(=O)c2ccccc2)c1OC(=O)c1ccccc1,growth,10 µM unless noted,69.6%
CCN(Cc1ccccc1)c1ccc(/C=C2\COc3ccccc3C2=O)cc1,growth,10 µM,78.3%
same,growth,100 µM,8.32% (active)
Cc1c2oc3c(C)ccc(C(=O)N[C@@H]4C(=O)N[C@H](C(C)C)C(=O)N5CCC[C@H]5C(=O)N(C)CC(=O)N(C)[C@@H](C(C)C)C(=O)O[C@H]4C)c3nc-2c(C(=O)N[C@@H]2C(=O)N[C@H](C(C)C)C(=O)N3CCC[C@H]3C(=O)N(C)CC(=O)N(C)[C@@H](C(C)C)C(=O)O[C@H]2C)c(N)c1=O,growth,0.0025 µM,42.6%
same,growth,10 µM,-24.3% (active)
CCCCCCCCCCCCCCCc1ccc(Cl)c(O)c1Cl (tested in a mixture with another compound),growth,0.25 µM,18.3%
same,growth,10 µM,118%
O=C(N/N=C/c1ccccc1)N/N=C/c1ccccc1,growth,10 µM unless noted,95.3% and 98.4%
O=C(O)c1sccc1O,growth,10 µM,62.6%
same,growth,100 µM,3.63% (active)
O=C(/C=C/c1cccc(Oc2ccc(Cl)cc2)c1)c1ccccc1,growth,10 µM,73.9%
same,growth,100 µM,-51.8% (active)
CC(=O)/C=C/c1ccc(N(C)Cc2ccc(C(C)(C)C)cc2)cc1,growth,10 µM,53.9%
same,growth,100 µM,-48.9% (active)
CC(=O)N1N=C(c2ccc(Nc3nc(Nc4ccccc4)nc(Nc4ccccc4)n3)cc2)CC1c1cccc([N+](=O)[O-])c1 (stereo unspecified),growth,10 µM unless noted,94.8%
CN(C)CCNc1ncc(F)c(-c2cnc3cc(-c4cnn(C)c4)ccn23)n1,growth,0.005 µM,101%
same,growth,30 µM,4.9% (active)
